# Reference: the supplement of paper PMC10105736
# A number with no mark means an inactive call.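 The calls were made as follows: active = MAPPIT score above the 99th percentile of random reference set scores in the same batch; inactive = at or below it.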
# B1: htl (protein)
# chain: MAAAWSWRASHSTITMTSGSLVVLFLLLSIWQPAVQVEGRRQMANSQEMIKDHLGARSQNKTPAITNNANQSSTSSADLDDGAADDDDNKADLPVNVSSKPYWRNPKKMSFLQTRPSGSLLTLNCHALGNPEPNITWYRNGTVDWTRGYGSLKRNRWTLTMEDLVPGDCGNYTCKVCNSLGCIRHDTQVIVSDRVNHKPILMTGPLNLTLVVNSTGSMHCKYLSDLTSKKAWIFVPCHGMTNCSNNRSIIAEDKDQLDFVNVRMEQEGWYTCVESNSLGQSNSTAYLRVVRSLHVLEAGVASGSLHSTSFVYIFVFGGLIFIFMTTLFVFYAIRKMKHEKVLKQRIETVHQWTKKVIIFKPEGGGDSSGSMDTMIMPVVRIQKQRTTVLQNGNEPAPFNEYEFPLDSNWELPRSHLVLGATLGEGAFGRVVMAEVNNAIVAVKMVKEGHTDDDIASLVREMEVMKIIGRHINIINLLGCCSQNGPLYVIVEYAPHGNLKDFLYKNRPFGRDQDRDSSQPPPSPPAHVITEKDLIKFAHQIARGMDYLASRRCIHRDLAARNVLVSDDYVLKIADFGLARDIQSTDYYRKNTNGRLPIKWMAPESLQEKFYDSKSDVWSYGILLWEIMTYGQQPYPTIMSAEELYTYLMSGQRMEKPAKCSMNIYILMRQCWHFNADDRPPFTEIVEYMDKLLQTKEDYLDVDIANLDTPPSTSDEEEDETDNLQKWCNY
# B2: Surf4 (protein)
# chain: MSIPNEYIAKTEDVAEQVIKRGKNVLPTVARLCLIATFFEDGLRMYIQWNEQREYMDMSWGCGKFLATVFVLVNLLGQLGGCGMVMARFKVDIAVGLLFFIVVLQTVAYSILWDFQFLLRNFALIGALLLVLAEARIEGRSLFAGVPSMGENKPKNFMQLAGRILLAFMFITLIRFELSVWQVIQDIIGSILMVLVVLGYKTKLSALILVALLTILNLYHNAWWTIPSYKPLRDFLKYDFFQTLSVIGGLLMIVSLGPGGVSMDEHKKKW
# B3: Coa8 (protein)
# chain: MNKCFRCQPRISLFQFSLPRCYAAVQPGCPPPQEKPVVGLPHKPDPKTVKCDYIGPPDAQSNLRPYVRHYGDEETRLARSLRLKRIEVEAWNTDFWTKHNKRFYEEKEDFIRLHKESGTSEVSADQMSHFYKAFLDKNWRIHIMYNISWYLKNFDILTLAAAVQLQRLLALAKRRS
# B4: meigo (protein)
# chain: MNLPERSRFVIYAVGIFVCYFLYGIVQEKLTRGRYGEEVQTDGSVGERFTYALALVWVQCLCNYVFAKVLLTIRPQKEDTTNAGSYVACSLTYLLAMVSTNMAMRWVPYPTAVVGKSAKPIPVMILGVLIGRKSYSWTRYACVLTIVLGVILFMYKEGKVSNLPAETTLLGEVLLFLSLSMDGLTGAVQERIRAASAPSGQQMMRAMNFWSTLMLGVAMVFTGEAKEFMYFTIRHPEAWTHLSLIAVCGVLGQFFIFLMVASFGPLACSVVTTTRKFFTVLCSVLLFGNVLIARQWLGAVLVFAALFVDMLYGKKAPLATAKKPPVEGKLSEEKKLNS
# B5: grk (protein)
# chain: MMQIPFTRIFKVIFVLSTIVAVTDCCSSRILLLREHTLKIVQHQHSHMHEHAHELQQQIQETAVELLNRLELQRKQLEASAQEEADQLHPDTDPNPDSGGQLPNADDSIAADPEQDGIILGSSTDTWLASESSTPITDSETVTTPETVTHTGEPPPDPSSSSTPDSTTPSPNDKETEIQMLPCSEAYNTSFCLNGGHCFQHPMVNNTVFHSCLCVNDYDGERCAYKSWNGDYIYSPPTAQRKVRMAHIVFSFPVLLMLSSLYVLFAAVFMLRNVPDYRRKQQQLHLHKQRFFVRC
# B6: CG3792 (protein)
# chain: MTDLIRQGALFLMSEKCYDNYFLYHNFLDVPCFKALLSKGLGLAIIAGSVLVKVPQVLKILNSKSGEGINIVGVVLDLLAISFHLSYNFMHGYPFSAWGDSTFLAIQTVTIAVLVLFFNGRKAQSGLFLVGYVVLMYVLNSGLTPMSVLFTIQSCNIPILLVGKLSQAYTNYQAGSTGQLSAATVIMMFAGSVARIFTSIQETGDFMIILTFIASTFANSVILGQLIYYWNKPAGVKVKDSKAKKPKTKKDD
# B7: RpS3 (protein)
# chain: MNANLPISKKRKFVSDGIFKAELNEFLTRELAEDGYSGVEVRVTPSRTEIIIMATKTQQVLGEKGRRIRELTAMVQKRFNFETGRIELYAEKVAARGLCAIAQAESLRYKLTGGLAVRRACYGVLRYIMESGAKGCEVVVSGKLRGQRAKSMKFVDGLMIHSGDPCNDYVETATRHVLLRQGVLGIKVKVMLPYDPKNKIGPKKPLPDNVSVVEPKEEKIYETPETEYKIPPPSKPLDDLSEAKVL
# B8: CG2034 (protein)
# chain: MLSNLVVTKQKVVLVIDELNRERIAPKFIGSLLHEQGQGADTIKALPTGVSLKHVATFEALIDKYANNNTGSTTDSNSTGFNVILPTLADLLCYQTPAFIFGFLNRLRRSDNVRRVFLWASPQHLQDPHADYILAGCEYLAELVLRLESDKLLSLISRKPGGGVSNRRYSCEVSKTQFKVTPLDGGLPAGASPKQPSPEAEQTTEPASSTFKIELDEDEVLARNALTLPYERTSEPSEGNIIYTPDADDDFDEEDPDEDLCI
# B9: AdSS (protein)
# chain: MSASATNGTHYEQLHQGRTKMYKSKVDVVLGAQWGDEGKGKVVDMLASDVDIVCRCQGGNNAGHTVVANGTEFDFHLLPSGVVNEKCVSVIGNGVVIHLPSLFDEVLKNEAKGLQHLENRLIISDRAHLVFDFHQHVDGMQEAEKGGKSLGTTKKGIGPAYSSKATRNGIRVGELLGDFNLFSEKFKSIVATHVRLFPSINVDVEAELARYKDYADKVRPYVKDTICFLHTALRNGKTILVEGANAAMLDIDFGTYPYVTSSNCSIGGVLTGLGLPPQTIGEVIGVVKAYTTRVGDGPFPTEQLNDIGDLLQTRGFEVGVTTKRKRRCGWLDIPLLKYTSLVNGYTCICLTKLDILDTLPEIKVAVAYKKPNGEKLDHFPGTIAELGNIEVEYAVLPGWQTSTEEVRNFKELPENAQSYVRLLESELSVPVRWVGVGKGRESIINVH
# B10: sd (protein)
# chain: MKNITSSSTCSTGLLQLQNNLSCSELEVAEKTEQQAVGPGTIPSPWTPVNAGPPGALGSADTNGSMVDSKNLDVGDMSDDEKDLSSADAEGVWSPDIEQSFQEALSIYPPCGRRKIILSDEGKMYGRNELIARYIKLRTGKTRTRKQVSSHIQVLARRKLREIQAKIKVQFWQPGLQPSTSQDFYDYSIKPFPQPPYPAGKTSTAVSGDETGIPPSQLPWEGRAIATHKFRLLEFTAFMEIQRDEIYHRHLFVQLGGKPSFSDPLLETVDIRQIFDKFPEKSGGLKDLYEKGPQNAFYLVKCWADLNTDLTTGSETGDFYGVTSQYESNENVVLVCSTIVCSFGKQVVEKVESEYSRLENNRYVYRIQRSPMCEYMINFIQKLKNLPERYMMNSVLENFTILQVMRARETQETLLCIAYVFEVAAQNSGTTHHIYRLIKE
# B11: Mlp84B (protein)
# chain: MPSFQPIEAPKCPRCGKSVYAAEERLAGGYVFHKNCFKCGMCNKSLDSTNCTEHERELYCKTCHGRKFGPKGYGFGTGAGTLSMDNGSQFLRENGDVPSVRNGARLEPRAIARAPEGEGCPRCGGYVYAAEQMLARGRSWHKECFKCGTCKKGLDSILCCEAPDKNIYCKGCYAKKFGPKGYGYGQGGGALQSDCYAHDDGAPQIRAAIDVDKIQARPGEGCPRCGGVVYAAEQKLSKGREWHKKCFNCKDCHKTLDSINASDGPDRDVYCRTCYGKKWGPHGYGFACGSGFLQTDGLTEDQISANRPFYNPDTTSIKARDGEGCPRCGGAVFAAEQQLSKGKVWHKKCYNCADCHRPLDSVLACDGPDGDIHCRACYGKLFGPKGFGYGHAPTLVSTSGESTIQFPDGRPLAGPKTSGGCPRCGFAVFAAEQMISKTRIWHKRCFYCSDCRKSLDSTNLNDGPDGDIYCRACYGRNFGPKGVGYGLGAGALTTF
# B12: Tpst (protein)
# chain: MRLPYRNKKVTLWVLFGIIVITMFLFKFTELRPTCLFKVDAANELSSQMVRVEKYLTDDNQRVYSYNREMPLIFIGGVPRSGTTLMRAMLDAHPDVRCGQETRVIPRILQLRSHWLKSEKESLRLQEAGITKEVMNSAIAQFCLEIIAKHGEPAPRLCNKDPLTLKMGSYVIELFPNAKFLFMVRDGRATVHSIISRKVTITGFDLSSYRQCMQKWNHAIEVMHEQCRDIGKDRCMMVYYEQLVLHPEEWMRKILKFLDVPWNDAVLHHEEFINKPNGVPLSKVERSSDQVIKPVNLEAMSKWVGQIPGDVVRDMADIAPMLSVLGYDPYANPPDYGKPDAWVQDNTSKLKANRMLWESKAKQVLQMSSSEDDNTNTIINNSNNKDNNNNQYTINKIIPEQHSRQRQHVQQQHLQQQQQQHLQQQQHQRQQQQQQREEESESEREAEPDREQQLLHQKPKDVITIKQLPLAGSNNNNINNNINNNNNNNNIMEDPMADT
# B13: RpS19b (protein)
# chain: MPGVTVKEIDQHVLTKNMAAFLKKSGKIFVPEQAVYMKTGKFKETAPTDDDWFYTRCASIMRHLYLRSPAGVGAFTKVYSGRKRNGVRPSKHCRSSDGCIRKALQALEAANMVERHPDGGRKLTPQGQRNLDRIANKIVAKQRERSAPVSMIITT
# B14: CG7639 (protein)
# chain: MPKSGRDGGASKDSKYDLSKISARVDRVNVSGLLRTHNDYVMRAADGLFKASNFQDLMLEAMSTKSYLHELGIFKDVSVHIDVSRGADASPQGYEVTFKGNEMSRMMGSAGTEIGQNEGSLRTELTIPNILGRGENISLQGSYSSTRANDLQLKFWKPFFHTRFKENRPEMSFSIFRQTDRFDISSFQTTNIGYLVDFSAHTMVGVDLTHSLQYENAIRDVGLLNKSVPFAIRDHCGPKLASLLRYSVVYDNRDGNVFPTRGIYLKSVNEYCGLGGNVAYTSSTAHGELNVPLFAGLVAQFCARVGVVKETKNTTQLPISSLFYCGGPLTLRGFKFGGAGPVVESTPIGAQSFWCTGAHLWAPLPFAGVFKNLASHFRMHFFYNIGNNNSFSTENMRSAFGMGLAVKLAERARIELNYCVPVRHQDTDRILNGFQFGIGYEFV
# Legend:
# Assay in all cases: MAPPIT interaction score (arbitrary units); higher = stronger binary interaction signal, active = hit call of the paper
# Uba5 = conditions: pair source set: RRS
# Tsp74F = conditions: MAPPIT configuration: N-C; pair source set: screen_3
# Uba4 = conditions: MAPPIT configuration: N-N; pair source set: Curagen_high_conf
# Tim17b2 = conditions: MAPPIT configuration: N-C
# Tom20 = conditions: MAPPIT configuration: N-N; pair source set: DPIM
# TwdlW = conditions: MAPPIT configuration: N-N; pair source set: Lit-BS-16
# U4-U6-60K = conditions: MAPPIT configuration: N-N; pair source set: DPIM
# Usp16-45 = conditions: MAPPIT configuration: N-N; pair source set: Curagen_low_conf
# Tgi = conditions: MAPPIT configuration: N-N; pair source set: Lit-BM-16
# yki = conditions: MAPPIT configuration: N-N; pair source set: Lit-BM-16
# Traf-like = conditions: MAPPIT configuration: N-N; pair source set: Curagen_low_conf
# Tsp96F = conditions: MAPPIT configuration: N-C; pair source set: screen_3
# ninaD = conditions: MAPPIT configuration: N-C; pair source set: screen_3
# Tm1 = conditions: MAPPIT configuration: N-N; pair source set: Curagen_high_conf
# Trxr1 = conditions: MAPPIT configuration: N-N; pair source set: Finley_Y2H
# 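Also: HEK293T cells with Epo stimulation, STAT-responsive firefly luciferase reporter, fold induction versus unstimulated cells divided by the larger fold induction of two negative controls lacking either bait or prey.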
binder,measurement,setting,value
B1,MAPPIT interaction score,Uba5; MAPPIT configuration: N-C,-0.924
same,MAPPIT interaction score,Uba5; MAPPIT configuration: N-N,-0.283
B2,MAPPIT interaction score,Tsp74F,-0.232
B3,MAPPIT interaction score,Uba4,2.52 (active)
B4,MAPPIT interaction score,Tim17b2; pair source set: screen_4,-0.125
B5,MAPPIT interaction score,Tom20,0.109
B6,MAPPIT interaction score,Tim17b2; pair source set: screen_3,-0.183
B7,MAPPIT interaction score,TwdlW,-0.331
B8,MAPPIT interaction score,U4-U6-60K,0.24
B9,MAPPIT interaction score,Usp16-45,1.38
B10,MAPPIT interaction score,Tgi,0.163
same,MAPPIT interaction score,yki,0.822
B11,MAPPIT interaction score,Traf-like,-0.422
B12,MAPPIT interaction score,Tsp96F,-0.524
same,MAPPIT interaction score,ninaD,0.243
B13,MAPPIT interaction score,Tm1,0.314
B14,MAPPIT interaction score,Trxr1,-0.0261
